# Assay outcomes as filed in PubChem.
# DAX1 inh-1 – DAX1 (NR0B1) inhibitors, primary screen, cell-based, HEK293, Gal4-DAX1, luciferase luminescence; AID 504766, 2011; HEK293 Gal4-DAX1 luciferase reporter; Nuclear receptor subfamily 0 group B member 1 (Homo sapiens), P51843; actives 0.99% (n = 340,000); inhibition, % at 6.75 µM;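 active = inhibition above the mean over all tested compounds plus 3 SD, cut at about 4.2% in these data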;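 also: inhibition shows as a rise in luminescence from relieved DAX1 repression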
# DAX1 inh-2 – DAX1 (NR0B1) inhibitors on StAR promoter, primary screen, cell-based, luminescence, SF-1 (NR5A1), full-length DAX-1. actives 1.1% (n = 370,000). HEK293T StAR-luciferase reporter, SF-1/DAX-1 repression relief. AID 652010, 2013. inhibition, % at 6.8 µM;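 active = inhibition above the mean over all tested compounds plus 3 SD, cut at about 3.6% in these data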;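 also: higher inhibition means more luminescence from relief of DAX-1 repression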
# ssDAF-12 act – S. stercoralis DAF-12 nuclear receptor activators, primary screen, cell-based, luminescence, HEK293, GRIP1 co-expression, lit1-tk-luc. Nuclear hormone receptor DAF-12 (Strongyloides stercoralis). HEK293 ssDAF-12/GRIP1 lit1-tk-luc reporter; % of 3 µM dafachronic acid response. activation, % at 6.8 µM. actives 1% (n = 370,000). AID 652126, 2013;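 active = activation above the mean over all tested compounds plus 3 SD, cut at about 0.9% in these data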
# hgDAF12 agonist – H. glycines DAF-12 receptor agonists, primary screen, cell-based, luminescence, HEK293, GAL4 fusion, UAS-luciferase | Nuclear hormone receptor DAF-12 (Heterodera glycines), GAL4 fusion | HEK293 GAL4-hgDAF12 UAS-luciferase reporter, agonist luminescence; normalized to butyrate control | activation, % at 6.8 µM | actives 1.8% (n = 370,000) | AID 687014, 2013;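 active = activation above a cutoff set at the mean of all screened compounds plus 3 SD, cut at about 10% in these data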
# Wee1 degr inh – Wee1 degradation inhibitors, primary screen, cell-based, HeLa, Wee1K328M-luciferase, luminescence; actives 1.2% (n = 220,000); HeLa Luc-Wee1K328M stability; 100% = proteasome inhibitor MG132 effect; Wee1-like protein kinase (Homo sapiens), P30291; reporter increase, % at 5 µM;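 active = activation above the mean of all tested compounds plus 3 SD, set per screening run, cut at about 8.8% in these data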;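 also: cells exposed to compound for 20 h before luminescence read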
# hcDAF12 agonist – H. contortus DAF-12 nuclear receptor activators, primary screen, cell-based, luminescence, HEK293, lit1-tk-luc reporter; HEK293 hcDAF-12 lit1-tk-luc reporter; 0% DMSO, 100% Δ7-dafachronic acid; AID 652067, 2013; activation, % at 6.8 µM; actives 1.4% (n = 370,000);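 active = activation above the mean of all tested compounds plus 3 SD, cut at about 5.5% in these data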
# A number is an active result; – = inactive; · = not tested or not shown. Sampled rows, rich in hits. Any-hit rate of the full collection: about 4.6%.
SMILES,DAX1 inh-1,DAX1 inh-2,ssDAF-12 act,hgDAF12 agonist,Wee1 degr inh,hcDAF12 agonist
N#Cc1ccc(C(=O)Nc2nnc(-c3ccccn3)o2)cc1,–,–,–,–,9.4,–
CC1(C(=O)NCc2ccccc2)CSCC(=O)N1Cc1ccco1 (centres undefined),·,–,–,–,·,–
CCn1c(SCC(=O)N(C)c2c(N)n(Cc3ccccc3)c(=O)[nH]c2=O)nnc1-c1cccs1,–,–,–,–,·,–
CSCCNC(=O)C1(C)CCN1C(=O)C/C=C/c1ccccc1 (centres undefined),·,–,1.2,–,·,–
CC1(C)CSC(C)(C)C(=O)N1,–,–,–,–,·,–
O=C/C(=C\Nc1ccccn1)c1nc2ccccc2o1,–,–,–,–,–,5.8
CN(CC(=O)Nc1cccc(F)c1)C(=O)CNS(=O)(=O)c1ccc(N(C)C)c([N+](=O)[O-])c1,4.4,–,–,–,·,–
CCn1cc(C(=O)OCC(=O)N(C)C2CCS(=O)(=O)C2)c(=O)c2ccc(C)nc21 (centres undefined),–,–,–,–,–,–
CCc1ccc(/C(C)=N/NC(=O)c2c[nH]c3ccccc23)s1,–,–,1.1,–,·,6.5
COc1ccc(-c2cc3cc(OC)c(OC)cc3cn2)cc1,–,–,–,–,·,–
COC(=O)C(C)N1C(=O)S/C(=C/c2cc(C)n(-c3ccccn3)c2C)C1=O (centres undefined),–,–,–,–,–,–
O=C(COC(=O)c1c(F)cccc1F)NC(=O)NCc1ccccc1,–,–,–,–,·,–
O=c1[nH]c2cnn(-c3ccccc3)c2c(=O)n1O,–,–,–,–,·,–
CC(=O)c1ccc(NC(=S)NC(=O)c2c(Cl)c(C)nn2C)cc1,4.7,–,–,–,–,–
O=C1NC[C@H](Cc2ccccc2)N(CCc2cccc(F)c2)C1=O,–,–,–,–,·,–
O=C(Nc1nc2c(s1)CCCC2)C1COc2ccccc2O1 (centres undefined),–,4.4,–,–,–,–
Clc1ccc(C=Cc2ccccn2)cc1,–,–,–,13.0,·,–
COc1cc(/C=C/C(=O)O)cc(OC)c1,–,·,·,·,·,·
CC(=O)Nc1cccc(OCC(=O)Nc2sccc2C(N)=O)c1,–,–,–,12.2,–,–
CC1C/C(=C/c2ccccn2)C(=O)/C(=C/c2ccccn2)C1 (centres undefined),–,·,·,·,9.9,·
O=C(NCCc1c[nH]c2ccccc12)/C(=C/c1cccnc1)NC(=O)c1ccco1,4.5,–,–,–,–,–
COC(=O)N1CCC[C@H]1c1cccc2[nH]cc(C)c12,·,–,–,–,·,–
CC(=O)Nc1cccc(C(=O)Nc2ccccc2N2CCOCC2)c1,–,–,–,–,9.0,–
CCOC(=O)c1csc(NC(=O)CCSc2ccccc2)n1,–,–,–,–,–,–
O=C(C(=Cc1ccc(F)cc1)C(=O)c1ccccc1)c1ccccc1,·,–,–,–,·,–
SMILES,DAX1 inh-1,DAX1 inh-2,ssDAF-12 act,hgDAF12 agonist,Wee1 degr inh,hcDAF12 agonist
CN(Cc1nc(-c2cccc(Cl)c2)no1)C1CCOCC1,–,–,–,12,–,–
COc1ccc(NC(=O)CCN2CCN(S(=O)(=O)c3ccc(Cl)cc3)CC2)cc1,–,–,–,–,–,–
Cc1ccc(Nc2nnc(-c3ccccc3N)o2)cc1C,6.5,–,–,10.6,–,–
CCn1c(CC(=O)Nc2ccccc2F)nnc1SCC(=O)NC1CCCC1,–,–,–,–,·,–
O=C1C(CN2CCCC2)CCCC1CN1CCCC1 (centres undefined),–,–,–,–,·,–
COc1cc(C(=O)N/C(=C\c2cn(C)c3ccccc23)C(=O)NCCCO)cc(OC)c1OC,4.7,–,–,–,–,–
S=c1nc[nH]c2c1[nH]c1ccc(Cl)cc12,5.1,–,–,–,–,–
